# Test results published in PubChem BioAssay (EPA / NIEHS).
# Several values for one entry are separate records, joined by “and”; a condition that tells them apart may be missing. Identical values can stand only once. Some compounds were tested as several samples or in several runs, with calls that do not always agree. Activity calls are given as the source filed them. Rule for the calls: active = hit-call score of the fitted dose curve at least 0.9, where 1 is the maximum; inactive = score below 0.9.
# Columns and labels:
# [1] = read-out: Plasminogen activator inhibitor-1 (PAI1), SERPINE1 (gene 5054); assay: BSK_hDFCGF_PAI1: BioMAP Diversity Plus: hDFCGF Assay for Plasminogen activator inhibitor-1 (PAI1) Biomarker Activity (AID 2283066); settings: primary human foreskin fibroblasts; actives raise or lower the signal
# Procedure, shortened: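 PAI-1 levels, determined by ELISA, served as the endpoint in human foreskin fibroblast cultures exposed to compound for 24 h, with DMSO as baseline.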
# [2] = read-out: Intercellular Adhesion Molecule 1 (ICAM1), ICAM1 (gene 3383); assay: BSK_KF3CT_ICAM1: BioMAP Diversity Plus: KF3CT Assay for Intercellular Adhesion Molecule 1 (ICAM1) Biomarker Activity (AID 2283067); settings: primary human keratinocytes with fibroblasts; actives raise or lower the signal
# Procedure, shortened: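 Human keratinocyte–foreskin fibroblast co-culture was treated for 24 h. Cell-surface ICAM-1 was quantified by ELISA, fitted bidirectionally relative to DMSO. Cytotoxicity was checked in parallel cultures by SRB total-protein staining.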
# [3] = read-out: Interferon-gamma inducible Protein 10 (IP10), CXCL10 (gene 3627); assay: BSK_KF3CT_IP10: BioMAP Diversity Plus: KF3CT Assay for Interferon-gamma inducible Protein 10 (IP10) Biomarker Activity (AID 2283068); settings: primary human keratinocytes with fibroblasts; actives raise or lower the signal
# Procedure, shortened: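 In a primary skin co-culture of keratinocytes and fibroblasts, IP-10 is quantified by ELISA at 24 h after dosing. SRB staining of parallel wells monitors overt toxicity. Curves are fitted both directions against DMSO.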
# [4] = BSK_KF3CT_SRB: Viability Assessment in the BioMAP Diversity Plus: KF3CT Assay (AID 2283069); settings: primary human keratinocytes with fibroblasts;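 note: total protein by sulforhodamine B staining as a cytotoxicity measure; fitted for both signal gain and loss against DMSO baseline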
# Procedure, shortened: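 Human keratinocyte and foreskin fibroblast co-culture exposed to chemical for 24 h. Total protein measured in parallel cultures by 0.1% sulforhodamine B staining after 10% TCA fixation, read at 560 nm; bidirectional fit relative to DMSO.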
# [5] = read-out: Interleukin-1 alpha (IL1a), IL1A (gene 3552); assay: BSK_KF3CT_IL1a: BioMAP Diversity Plus: KF3CT Assay for Interleukin-1 alpha (IL1a) Biomarker Activity (AID 2283070); settings: primary human keratinocytes with fibroblasts; actives raise or lower the signal
# Procedure, shortened: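 Primary human keratinocyte plus foreskin fibroblast co-culture, dosed and measured at 24 h in 96-well plates. IL-1a level quantified by ELISA; bidirectional fit relative to DMSO.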
# [6] = read-out: TIMP metallopeptidase inhibitor 2 (TIMP2), TIMP2 (gene 7077); assay: BSK_KF3CT_TIMP2: BioMAP Diversity Plus: KF3CT Assay for TIMP metallopeptidase inhibitor 2 (TIMP2) Biomarker Activity (AID 2283071); settings: primary human keratinocytes with fibroblasts; actives raise or lower the signal
# Procedure, shortened: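 Keratinocyte–fibroblast co-culture, 24 h exposure; TIMP-2 ELISA, DMSO-normalised bidirectional fit. Parallel SRB (0.1%, TCA-fixed, 560 nm) total-protein staining gauges cytotoxicity.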
# [7] = read-out: Transforming growth factor beta 1 (TGFb1), TGFB1 (gene 7040); assay: BSK_KF3CT_TGFb1: BioMAP Diversity Plus: KF3CT Assay for Transforming growth factor beta 1 (TGFb1) Biomarker Activity (AID 2283072); settings: primary human keratinocytes with fibroblasts; actives raise or lower the signal
# Procedure, shortened: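 Signal changes in either direction, relative to DMSO, define activity here. TGF-b1 is read by ELISA from a human keratinocyte-fibroblast co-culture 24 h post-dose.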
# [8] = read-out: C-C motif chemokine 2 (Homo sapiens) (UniProt P13500); assay: BSK_KF3CT_MCP1: BioMAP Diversity Plus: KF3CT Assay for Monocyte Chemoattractant Protein 1 (MCP1/CCL2) Biomarker Activity (AID 2283073); settings: primary human keratinocytes with fibroblasts; actives raise or lower the signal
# Procedure, shortened: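 Human keratinocyte–foreskin fibroblast co-culture; MCP-1 measured by ELISA 24 h after dosing. Bidirectional fit vs DMSO; cytotoxicity tracked by SRB total protein in parallel cultures.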
# [9] = read-out: Matrix Metallopeptidase 9 (MMP9), MMP9 (gene 4318); assay: BSK_KF3CT_MMP9: BioMAP Diversity Plus: KF3CT Assay for Matrix Metallopeptidase 9 (MMP9) Biomarker Activity (AID 2283074); settings: primary human keratinocytes with fibroblasts; actives raise or lower the signal
# Procedure, shortened: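 Human keratinocyte and foreskin fibroblast co-culture exposed to chemicals for 24 h; MMP9 biomarker measured by ELISA, bidirectional fitting relative to DMSO; cytotoxicity tracked by SRB total protein staining in parallel cultures.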
# [10] = read-out: urokinase plasminogen activator (uPA), PLAU (gene 5328); assay: BSK_KF3CT_uPA: BioMAP Diversity Plus: KF3CT Assay for urokinase plasminogen activator (uPA) Biomarker Activity (AID 2283075); settings: primary human keratinocytes with fibroblasts; actives raise or lower the signal
# Procedure, shortened: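 Primary human keratinocyte/foreskin fibroblast co-culture exposed to chemical; uPA measured by ELISA at 24 h. Bidirectional fit versus DMSO, with parallel SRB total-protein staining for cytotoxicity.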
# [11] = read-out: CD40, CD40 (gene 958); assay: BSK_LPS_CD40: BioMAP Diversity Plus: LPS Assay for CD40 Biomarker Activity (AID 2283076); settings: primary human HUVEC with PBMC; actives raise or lower the signal
# Procedure, shortened: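 HUVEC plus PBMC co-culture stimulated with LPS; CD40 quantified by ELISA 24 h after compound dosing. Fitting was bidirectional relative to DMSO. SRB staining of parallel cultures flagged overt cytotoxicity.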
# [12] = read-out: E-selectin (Homo sapiens) (UniProt P16581); assay: BSK_LPS_Eselectin: BioMAP Diversity Plus: LPS Assay for Eselectin Biomarker Activity (AID 2283077); settings: primary human HUVEC with PBMC; actives raise or lower the signal
# Procedure, shortened: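 Human umbilical vein endothelial cells co-cultured with PBMC under LPS stimulation; cell-surface E-selectin measured by ELISA 24 h after dosing. Change in either direction versus DMSO, with SRB total-protein staining in parallel cultures for cytotoxicity.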
# [13] = read-out: Interleukin-8 (IL8), CXCL8 (gene 3576); assay: BSK_LPS_IL8: BioMAP Diversity Plus: LPS Assay for Interleukin-8 (IL8) Biomarker Activity (AID 2283078); settings: primary human HUVEC with PBMC; actives raise or lower the signal
# Procedure, shortened: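 Human umbilical vein endothelial cells co-cultured with PBMC, LPS-stimulated, exposed to compound for 24 h. IL-8 quantified by ELISA; fitted in both directions against DMSO, with SRB total-protein staining of parallel cultures for cytotoxicity.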
# [14] = BSK_LPS_SRB: Viability Assessment in the BioMAP Diversity Plus: LPS Assay (AID 2283079); settings: primary human HUVEC with PBMC;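 note: total protein by sulforhodamine B absorbance as a cytotoxicity measure; measured one day after compound addition; fitted in both directions against DMSO so loss or gain of signal counts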
# Procedure, shortened: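 Co-culture of human umbilical vein endothelial cells and PBMC, read 24 h after dosing. Total protein by 0.1% SRB staining after 10% TCA fixation, absorbance at 560 nm; bidirectional fit against DMSO.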
# [15] = read-out: Monocyte Chemoattractant Protein-1 (MCP1), CCL2 (gene 6347); assay: BSK_LPS_MCP1: BioMAP Diversity Plus: LPS Assay for Monocyte Chemoattractant Protein-1 (MCP1) Biomarker Activity (AID 2283081); settings: primary human HUVEC with PBMC; actives raise or lower the signal
# Procedure, shortened: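 Human umbilical vein endothelial cells co-cultured with PBMC, LPS-stimulated; secreted MCP-1 measured by ELISA 24 h after compound addition. Bidirectional curve fitting against DMSO baseline; SRB total-protein staining in parallel cultures for cytotoxicity.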
# [16] = read-out: Macrophage colony-stimulating factor (MCSF), CSF1 (gene 1435); assay: BSK_LPS_MCSF: BioMAP Diversity Plus: LPS Assay for Macrophage colony-stimulating factor (MCSF) Biomarker Activity (AID 2283083); settings: primary human HUVEC with PBMC; actives raise or lower the signal
# Procedure, shortened: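 HUVEC–PBMC co-culture, M-CSF measured by ELISA 24 h after chemical dosing. Fitted in both directions relative to DMSO as negative control; overt cytotoxicity assessed by SRB total-protein staining in parallel cultures.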
# [17] = read-out: Tissue Factor, F3 (gene 2152); assay: BSK_LPS_TissueFactor: BioMAP Diversity Plus: LPS Assay for Tissue Factor Biomarker Activity (AID 2283084); settings: primary human HUVEC with PBMC; actives raise or lower the signal
# Procedure, shortened: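 Human umbilical vein endothelial cells co-cultured with PBMC were dosed with compound. Cell-surface CD142 was measured by ELISA 24 h later. Activity was fitted bidirectionally against DMSO, with SRB total-protein staining in parallel cultures for cytotoxicity.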
# [18] = read-out: Tumor necrosis factor (Homo sapiens) (UniProt P01375); assay: BSK_LPS_TNFa: BioMAP Diversity Plus: LPS Assay for Tumour Necrosis Factor alpha (TNFa) Biomarker Activity (AID 2283085); settings: primary human HUVEC with PBMC; actives raise or lower the signal;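 for AC50: TNFa protein level quantified by ELISA in the co-culture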
# Procedure, shortened: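 Primary human vascular co-culture of HUVEC and PBMC; TNFa ELISA 24 h after treatment, analysed as increase or decrease relative to DMSO control.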
# [19] = BSK_LPS_PGE2: BioMAP Diversity Plus: LPS Assay for Prostaglandin E2 (PGE2) Biomarker Activity (AID 2283082); settings: primary human HUVEC with PBMC; actives raise or lower the signal;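 for AC50: secreted prostaglandin E2 measured by ELISA in LPS-stimulated co-culture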
# Procedure, shortened: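 Endpoint derived from bidirectional curve fitting versus DMSO of ELISA-measured PGE2 in LPS-stimulated human primary vascular co-culture (HUVEC with PBMC) harvested at 24 h.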
# Sequence of Tumor necrosis factor (Homo sapiens) (P01375 whole entry, looked up): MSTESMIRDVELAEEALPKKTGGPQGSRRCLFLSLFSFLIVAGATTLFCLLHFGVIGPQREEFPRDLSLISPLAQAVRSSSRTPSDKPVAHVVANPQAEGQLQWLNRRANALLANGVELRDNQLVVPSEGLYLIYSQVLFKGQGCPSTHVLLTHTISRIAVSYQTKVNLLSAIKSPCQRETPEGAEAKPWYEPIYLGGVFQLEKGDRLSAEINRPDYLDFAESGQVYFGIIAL
# Sequence of E-selectin (Homo sapiens) (P16581 whole entry, looked up): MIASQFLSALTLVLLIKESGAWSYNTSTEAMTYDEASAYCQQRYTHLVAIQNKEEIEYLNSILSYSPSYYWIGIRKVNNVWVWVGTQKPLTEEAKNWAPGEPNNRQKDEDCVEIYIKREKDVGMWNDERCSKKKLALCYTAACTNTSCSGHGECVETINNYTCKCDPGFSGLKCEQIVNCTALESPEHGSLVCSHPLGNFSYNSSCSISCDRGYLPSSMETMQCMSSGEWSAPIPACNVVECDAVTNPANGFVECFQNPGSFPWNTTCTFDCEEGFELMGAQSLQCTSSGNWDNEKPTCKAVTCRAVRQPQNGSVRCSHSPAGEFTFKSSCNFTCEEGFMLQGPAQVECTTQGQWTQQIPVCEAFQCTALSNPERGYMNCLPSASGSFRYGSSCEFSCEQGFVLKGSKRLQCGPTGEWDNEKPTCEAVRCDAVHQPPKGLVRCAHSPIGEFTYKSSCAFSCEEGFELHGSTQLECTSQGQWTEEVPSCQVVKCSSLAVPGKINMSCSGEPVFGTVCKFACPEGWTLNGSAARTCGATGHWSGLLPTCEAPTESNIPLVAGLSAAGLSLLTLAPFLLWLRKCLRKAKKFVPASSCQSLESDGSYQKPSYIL
structure (smiles),measurement,setting,value
Cn1cnc([N+](=O)[O-])c1Sc1ncnc2nc[nH]c12,AC50,[1],11.7 µM (active)
same,outcome,[1],inactive
same,outcome,[2],inactive
same,outcome,[3],inactive
same,outcome,[4],inactive
same,outcome,[5],inactive
same,outcome,[6],inactive
same,outcome,[7],inactive
same,outcome,[8],inactive
same,outcome,[9],inactive
same,outcome,[10],inactive
same,AC50,[11],26.9 µM (active) and 4.17 µM (active)
same,outcome,[11],inactive
same,outcome,[12],inactive
same,outcome,[13],inactive
same,outcome,[14],inactive
same,outcome,[15],inactive
same,AC50,[16],20.3 µM (active) and 5.64 µM (active)
same,outcome,[16],inactive
same,outcome,[17],inactive
same,AC50,[18],19.2 µM (active) and 15.7 µM (active)
same,outcome,[18],inactive
Oc1ccc2c(c1)-c1ccccc1C2,outcome,[1],inactive
same,outcome,[2],inactive
same,outcome,[3],inactive
same,outcome,[4],inactive
same,outcome,[5],inactive
same,outcome,[6],inactive
same,outcome,[7],inactive
same,outcome,[8],inactive
same,outcome,[9],inactive
same,outcome,[10],inactive
same,AC50,[11],20 µM (active)
same,outcome,[12],inactive
same,outcome,[13],inactive
same,AC50,[14],20 µM (active)
same,outcome,[15],inactive
same,AC50,[19],13.2 µM (active)
same,outcome,[16],inactive
same,outcome,[17],inactive
same,AC50,[18],334 nM (active)
CCOCCO,outcome,[1],inactive
same,outcome,[2],inactive
same,outcome,[3],inactive
same,outcome,[4],inactive
same,outcome,[5],inactive
same,outcome,[6],inactive
same,outcome,[7],inactive
same,outcome,[8],inactive
same,outcome,[9],inactive
same,outcome,[10],inactive
same,outcome,[11],inactive
same,outcome,[12],inactive
same,outcome,[13],inactive
same,outcome,[14],inactive
same,outcome,[15],inactive
same,outcome,[19],inactive
same,outcome,[16],inactive
same,outcome,[17],inactive
same,outcome,[18],inactive
